High-throughput results deposited in PubChem by National Center for Advancing Translational Sciences (NCATS).
HCV inhibitor – inhibitors of hepatitis C virus infection; Huh7.5.1 HCVcc-Cre infection, luciferase reporter, 44 h; Potency, µM (doses to about 41.8 µM), usual class: inhibitors; 340,000 tested, 3.4% active
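Reporter virus HCVcc-Cre (~0.5 moi) infects cells exposed to compound; seeding density 1,000 cells/well with 4 h settling beforehand. Luminescence, 15 sec read, taken 44 h post-infection following a 15 min RT substrate incubation.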
RE007 growth inh – less growth of the S. pombe RE007 Vpr strain | S. pombe RE007 Vpr strain, BacTiter-Glo ATP luminescence, 24 h | Potency, µM (doses to about 92.2 µM), most hits filed as inhibitors | 360,000 tested, 0.21% active; active = well fitted falling curve with a large enough effect; inconclusive = small, poorly fitted or top-dose-only effect; inactive = no such curve, though single readings can be large or run the other way; also: nearly all actives have a fitted effect of over 50% in size
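Fission yeast strain RE007, carrying one chromosomally integrated HIV-1 vpr copy, was seeded at OD 0.01 in PMG+AL medium with 23 nL pinned compound. After 24 h at 30 °C and 99% humidity, viability was read by BacTiter-Glo luminescence.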
Sm TGR inh – S. mansoni TGR enzyme inhibition; AID 485364; Potency, µM (series often up to 114 µM), usual class: inhibitors; 360,000 tested, 3% active; Q962Y6; purified TGR, DTNB reduction, TNB absorbance 405 nm; also: nearly all actives have a fitted effect of over 60% in size
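First, TGR (20 nM dispensed) and NADPH were mixed with compound. Second, a 15 min room-temperature incubation followed. Third, further NADPH and then DTNB were added to start the reaction. Finally, TNB absorbance was monitored kinetically.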
MARV entry inh – Marburg virus entry inhibition. Marburg virus pseudotyped entry inhibition, cell reporter. Potency, µM (top dose mostly 37.8 µM), most hits filed as inhibitors. 300,000 tested, 1.8% active. AID 540276; calls by dose curve; tested in HEK293 cells
LASV entry inh – Lassa virus entry inhibition; Potency, µM (series often up to 37.9 µM), actives largely listed as inhibitors; AID 540256; Lassa virus pseudotype entry inhibition, cell reporter; 300,000 tested, 1.2% active; calls by dose curve; tested in HEK293 cells; also: nearly all actives have a fitted effect of over 50% in size
FMDV antiviral – antivirals against foot and mouth disease virus; FMDV antiviral cell-based qHTS; Potency, µM (series often up to 57.9 µM), usual class: inhibitors; 410,000 tested, 1.2% active; calls by dose curve; tested in HEK293T cells; also: read-out not given here; nearly all actives have a fitted effect of over 45% in size
Large screens that a line does not name were inactive. Rows were chosen to be rich in hits. Some 7.2% of all compounds tested hit in one or more screens of this group. Unless noted, calls follow the shape of the dose curve; as a rule, active = well fitted curve in the direction sought with a large enough effect; inconclusive = small, poorly fitted or top-dose-only effect, or another doubt; inactive = no such curve, though single readings can be large; an effect the other way counts as inactive or inconclusive.

Cc1ccc(Cn2nnc3c(=O)[nH]c(C4CCN(S(=O)(=O)c5ccccc5)CC4)nc32)cc1	MARV entry inh inconclusive, LASV entry inh inconclusive
Cc1ccc(S(=O)(=O)CCC(=O)Oc2ccc3c(C)cc(=O)oc3c2)cc1	Sm TGR inh 22µM
C(=C1/CCCC2=C1Nc1ncnn1C2c1ccccc1)/c1ccccc1 (centres undefined)	Sm TGR inh 0.5µM (no result: HCV inhibitor, RE007 growth inh, MARV entry inh, LASV entry inh, FMDV antiviral)
O=C(c1ccco1)N1CCN(Cc2c(Cl)cccc2Cl)CC1	none (no result: MARV entry inh, LASV entry inh)
CSCC[C@H](NC(=O)c1ccc(Cl)c([N+](=O)[O-])c1)c1nc2ccccc2[nH]1	MARV entry inh 10µM, FMDV antiviral inconclusive
Cc1nnc(SCC(=O)N2c3ccccc3C(C)(c3ccccc3)CC2(C)C)s1 (centres undefined)	HCV inhibitor inconclusive, MARV entry inh inconclusive, LASV entry inh inconclusive, FMDV antiviral 40µM
CC(=NNC(=O)c1ccncc1)c1ccc(Cl)cc1Cl	none (no result: Sm TGR inh)
Cc1c(NC(=O)COC(=O)COc2ccc(Nc3ccccc3)cc2)c(=O)n(-c2ccccc2)n1C	Sm TGR inh inconclusive, MARV entry inh inconclusive
CCOC(=O)C1=C(CS(=O)(=O)c2ccc(C)cc2)NC(=O)NC1c1ccc(C(C)C)cc1 (centres undefined)	MARV entry inh inconclusive, LASV entry inh inconclusive (no result: HCV inhibitor, RE007 growth inh)
Cc1nn2c(N3CCN(C(=O)c4ccco4)CC3)cc(C(C)(C)C)nc2c1-c1ccccc1	FMDV antiviral 14µM
CN(C)C=NC(=O)c1cc2c(n(-c3ccccc3)c1=O)CC(C)(C)CC2=O	LASV entry inh inconclusive (no result: HCV inhibitor, RE007 growth inh)
O=C(C1CCC(Cn2c(=S)[nH]c3ccccc3c2=O)CC1)N1CCN(c2ccccn2)CC1 (centres undefined)	HCV inhibitor 13µM, LASV entry inh inconclusive, FMDV antiviral 22µM
COCCn1c(CCC(=O)O)ccc1-c1cccs1	Sm TGR inh 14.1µM
Cc1cccc(C)c1Nc1c(-c2ccc(Cl)s2)nc2ncccn12	MARV entry inh inconclusive (no result: HCV inhibitor, RE007 growth inh)
Cc1cc(Cl)c(OCCOCCN2CCC(C)CC2)c(Br)c1	HCV inhibitor inconclusive, MARV entry inh 6.5µM, LASV entry inh inconclusive
COc1ccc(CCN(C)Cc2ccncc2)cc1OC	none
O=C(NCCc1ccc(Cl)cc1)c1nc(-c2cccc(F)c2)n2c1CCCCC2	none (no result: HCV inhibitor, RE007 growth inh, MARV entry inh)
COc1ccc(C(=O)N/C(=C\c2ccco2)C(=O)NCc2cccnc2)cc1	Sm TGR inh inconclusive
CCOc1ccccc1CNC(=O)CCC(=O)N1CCSc2ccccc21	none (no result: HCV inhibitor, RE007 growth inh, MARV entry inh)
CC(=O)c1ccc2noc(-c3cccc(F)c3)c2c1	HCV inhibitor 2.2µM, Sm TGR inh inconclusive
NCCCNc1nc(N)c([N+](=O)[O-])c(NC2CCCCC2)n1	HCV inhibitor 13µM, FMDV antiviral inconclusive (no result: RE007 growth inh, MARV entry inh, LASV entry inh)
COc1ccc(Cn2cc(CN3CC(N4CCN(CCO)CC4)CS3(=O)=O)nn2)cc1 (centres undefined)	none (no result: HCV inhibitor, Sm TGR inh, MARV entry inh, LASV entry inh)
N#Cc1cccc(-c2csc(C(O)(c3ccccc3)C(F)(F)F)n2)c1 (centres undefined)	RE007 growth inh inconclusive (no result: HCV inhibitor, Sm TGR inh, MARV entry inh, LASV entry inh)
C/C(CC(=O)Nc1ccc(Cl)c(C(F)(F)F)c1)=N\NC(=O)c1ccccc1O	MARV entry inh 18.4µM, LASV entry inh inconclusive, FMDV antiviral inconclusive
CN(Cc1ccccc1)C(=O)c1cccc(NC(=O)Cc2ccc(NC(=O)C3CCN(C(=O)C4CCC4)CC3)cc2)c1	HCV inhibitor 14µM, FMDV antiviral inconclusive (no result: Sm TGR inh, MARV entry inh, LASV entry inh)
CCCCOc1ccc(CNC(=O)c2cnc3sc(N4CCOCC4)nn3c2=O)cc1	none (no result: HCV inhibitor, RE007 growth inh, MARV entry inh)
COc1cc(/C=C/C(=O)OCC(=O)Nc2oc(C)c3c(C)n[nH]c(=O)c23)ccc1OC(F)F	HCV inhibitor inconclusive, Sm TGR inh 22µM, MARV entry inh inconclusive
Cc1ccccc1-n1nnnc1SCC(N)=O	MARV entry inh inconclusive
CC1(C)CC(=O)c2cc(-c3nc(-c4ccc(F)cc4)cs3)c(=O)[nH]c2C1	none (no result: HCV inhibitor, RE007 growth inh)
CC(C)c1nnc(NC(=O)c2nc(S(=O)(=O)Cc3ccc(F)cc3)ncc2Cl)s1	HCV inhibitor inconclusive, Sm TGR inh 25µM, MARV entry inh inconclusive, LASV entry inh inconclusive
CCc1cccc(NC(=O)Cn2c(=O)n(-c3ccccc3C)c(=O)c3c2c2cc(C)ccc2n3C)c1	none (no result: HCV inhibitor, RE007 growth inh, MARV entry inh)
CCOc1ccc2[nH]c(=O)c(C(c3nnnn3Cc3ccco3)N3CCN(C)CC3)cc2c1 (centres undefined)	Sm TGR inh inconclusive
CC(C)C[C@@H]1NC(=O)[C@H](CCCN)NC(=O)[C@H](C(C)C)NC(=O)[C@@H]2CCCN2C(=O)[C@@H](Cc2ccccc2)NC(=O)[C@H](CC(C)C)NC(=O)[C@H](CCCN)NC(=O)[C@H](C(C)C)NC(=O)[C@@H]2CCCN2C(=O)[C@@H](Cc2ccccc2)NC1=O	FMDV antiviral 6.3µM (no result: HCV inhibitor, RE007 growth inh, Sm TGR inh, MARV entry inh, LASV entry inh)
